# Where “and” joins values, the source holds several entries; their conditions need not be identical. Equal entries are not always repeated. Calls of active or inactive are those of the source.
# What was measured:
# [1] = test system: Plasmodium falciparum Sir2 (PF13_0152, Sir2A); assay: pfSir2 binders on small-molecule microarrays, primary screen, biochemical, small-molecule microarray, 635 nm fluorescence (AID 1098); conditions: small-molecule microarray binding, fluorescence 635 nm; higher = more signal;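 further: score merges spot fluorescence intensity with its signal-to-noise ratio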
# [2] = small-molecule microarray binders of probe aDKK1, primary screen, biochemical, biotinylated probe, 635/667 nm fluorescence (AID 1099); conditions: higher = more signal;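 further: score merges 667nm spot fluorescence with signal to noise across triplicate slides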
# [3] = small-molecule microarray binders of probe aCHRDL2, primary screen, biochemical, biotinylated probe, 635/667 nm fluorescence (AID 1100); conditions: higher = more signal
# [4] = splicing luciferase reporter signal modulators, primary screen, spliceosome inhibition project, cell-based, HEK293, splice +/- reporter (AID 1101); conditions: luminescence, 24 h, higher = more signal, called active from +8 up or from −8 down;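 further: HEK293 cells carrying a splicing-competent luciferase reporter gene; test concentration not given here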
# [5] = target: Fibroblast growth factor 10 (Homo sapiens) (UniProt O15520); assay: FGF10 binders on small-molecule microarrays, primary screen, biochemical, small-molecule microarray, 635 nm fluorescence (AID 1102); conditions: FGF10 binding, fluorescence 635 nm, higher = more signal
# [6] = test system: glycogen synthase kinase-3 (GSK3A per assay name; protocol says GSK3B); assay: GSK3 binders on small-molecule microarrays, primary screen, biochemical, small-molecule microarray, 635 nm fluorescence, GSK3A (AID 1103); conditions: small-molecule microarray binding, fluorescence 635 nm; higher = more signal; further: the record names both GSK3A and GSK3B
# [7] = target: Epidermal growth factor receptor (Homo sapiens) (UniProt P00533); assay: EGFR binders on small-molecule microarrays, primary screen, biochemical, small-molecule microarray, 635 nm fluorescence (AID 1104); conditions: EGFR binding, higher = more signal;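 further: score merges 667 nm emission intensity with spot signal to noise over triplicate slides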
# [8] = target: Follistatin-related protein 3 (Homo sapiens) (UniProt O95633); assay: FSTL3 binders on small-molecule microarrays, primary screen, biochemical, small-molecule microarray, 635 nm fluorescence (AID 1105); conditions: FSTL3 binding, higher = more signal;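 further: score merges emission near 667 nm and signal to noise per printed spot across three slides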
# [9] = target: Dickkopf-related protein 1 (Homo sapiens) (UniProt O94907); assay: DKK1 binders on small-molecule microarrays, primary screen, biochemical, small-molecule microarray, 635 nm fluorescence scan (AID 1106); conditions: DKK1 binding, higher = more signal;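 further: score merges emission near 667 nm with signal to noise over three replicate slides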
# [10] = test system: Inhibin beta A chain (activin A); assay: INHBA (activin A) binders on microarrays, primary screen, biochemical, small-molecule microarray, 635 nm fluorescence scan (AID 1107); conditions: small-molecule microarray binding, higher = more signal;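 further: mouse activin A protein probed at 4.33 µg/mL on printed slides; score merges bound-protein fluorescence near 667 nm with spot signal-to-noise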
# [11] = test system: Human papillomavirus type 1a protein E7 (residues 44-93); assay: HPV1a E7 fragment binders on microarrays, primary screen, biochemical, small-molecule microarray, residues 44-93, 635 nm fluorescence (AID 1108); conditions: small-molecule microarray binding, fluorescence 635 nm; higher = more signal;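 further: E7 fragment applied at 1 µg/mL in TBST for 1 h at 4 C; score combines spot fluorescence with its signal to noise ratio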
# [12] = modulators of HCV replicon luciferase signal, primary screen, HCV replication inhibitor project, Huh7 cells, luciferase reporter (AID 1109); conditions: 48 h, higher = more signal;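 further: huh7 hepatoma cells harbouring a luciferase neomycin HCV replicon reporter; luciferase luminescence as measure of HCV replicon replication; test concentration not given here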
# [13] = target: Left-right determination factor 2 (Homo sapiens) (UniProt O00292); assay: LEFTY2 binders on small-molecule microarrays, primary screen, biochemical, small-molecule microarray, 635 nm fluorescence scan (AID 1110); conditions: LEFTY2 binding, higher = more signal
# [14] = target: Calmodulin-1 (Homo sapiens) (UniProt P0DP23); assay: CALM1 binders on microarrays, EGTA buffer, profiling panel, biochemical, small-molecule microarray, Cy5-labelled CALM1 (AID 1111); conditions: Cy5-CALM1 binding fluorescence, higher = more signal;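 further: labelled calmodulin applied in Tris saline Tween buffer holding calcium plus EGTA and DTT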
# [15] = target: Calmodulin-1 (Homo sapiens) (UniProt P0DP23); assay: calcium-bound CALM1 binders on microarrays, profiling panel, artefact control for SMM control-protein annotation, biochemical, small-molecule microarray, Cy5-labelled CALM1, plus calcium (AID 1112); conditions: Cy5-CALM1 binding fluorescence, higher = more signal;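 further: score merges spot fluorescence with signal to noise from triplicate slides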
# [16] = small-molecule microarray binders of probe aWnt5a, primary screen, biochemical, biotinylated probe, 635/667 nm fluorescence (AID 1113); conditions: higher = more signal;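 further: score merges 667 nm fluorescence intensity with signal-to-noise per printed feature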
# [17] = small-molecule microarray binders of probe aShh, primary screen, biochemical, biotinylated probe, 635/667 nm fluorescence (AID 1114); conditions: higher = more signal;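 further: probe is biotin-labelled aShh protein from a stem cell growth factor screen; measures binding of labelled protein to compounds printed on the slide; score merges feature fluorescence at 667 nm with signal-to-noise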
# [18] = small-molecule microarray binders of probe aNog, primary screen, biochemical, biotinylated probe, 635/667 nm fluorescence (AID 1115); conditions: higher = more signal;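 further: probe is biotinylated aNog protein used at 0.15 µg/mL for 1 h at 4 C; z-score combines 667 nm fluorescence of each spot with its signal to noise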
# [19] = target: Torsin-1A-interacting protein 1 (Homo sapiens) (UniProt Q5JTV8); assay: LAP1 binders from COS7 cell lysate, primary screen, small-molecule microarray, 635/667 nm fluorescence (AID 1116); conditions: COS7-hLAP1 lysate binding, 635 nm fluorescence, higher = more signal
# [20] = target: Alpha-bungarotoxin (Bungarus multicinctus) (UniProt P60615); assay: alpha-bungarotoxin binders on microarray, profiling panel, artefact control for SMM control protein annotation, biochemical, small-molecule microarray, Alexa647 label, 635/667 nm fluorescence (AID 1117); conditions: alpha-BTX-A647 binding fluorescence, higher = more signal
# Chain of Alpha-bungarotoxin (Bungarus multicinctus) (P60615 whole entry, looked up): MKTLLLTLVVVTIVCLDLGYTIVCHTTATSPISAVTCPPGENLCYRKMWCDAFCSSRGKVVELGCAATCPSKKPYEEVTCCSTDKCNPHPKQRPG
# Chain of Left-right determination factor 2 (Homo sapiens) (O00292 whole entry, looked up): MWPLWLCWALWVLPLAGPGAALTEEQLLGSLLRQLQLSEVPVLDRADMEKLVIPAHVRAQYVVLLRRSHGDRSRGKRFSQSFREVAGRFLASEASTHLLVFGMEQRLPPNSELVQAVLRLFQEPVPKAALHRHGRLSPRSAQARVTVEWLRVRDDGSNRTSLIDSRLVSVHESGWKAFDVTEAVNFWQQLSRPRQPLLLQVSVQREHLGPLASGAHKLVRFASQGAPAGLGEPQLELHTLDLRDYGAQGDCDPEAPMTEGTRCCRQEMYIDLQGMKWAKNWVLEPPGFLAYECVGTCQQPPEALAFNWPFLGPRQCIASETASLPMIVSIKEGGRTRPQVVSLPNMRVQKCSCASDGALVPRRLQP
# Chain of Follistatin-related protein 3 (Homo sapiens) (O95633 whole entry, looked up): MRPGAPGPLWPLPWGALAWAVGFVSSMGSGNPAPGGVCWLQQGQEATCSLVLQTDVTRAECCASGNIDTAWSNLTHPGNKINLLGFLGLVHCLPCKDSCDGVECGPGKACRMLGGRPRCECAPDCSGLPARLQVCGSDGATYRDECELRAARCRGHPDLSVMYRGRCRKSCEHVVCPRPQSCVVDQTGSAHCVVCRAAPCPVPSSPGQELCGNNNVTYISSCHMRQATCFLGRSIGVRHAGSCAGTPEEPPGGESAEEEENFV
# Chain of Dickkopf-related protein 1 (Homo sapiens) (O94907 whole entry, looked up): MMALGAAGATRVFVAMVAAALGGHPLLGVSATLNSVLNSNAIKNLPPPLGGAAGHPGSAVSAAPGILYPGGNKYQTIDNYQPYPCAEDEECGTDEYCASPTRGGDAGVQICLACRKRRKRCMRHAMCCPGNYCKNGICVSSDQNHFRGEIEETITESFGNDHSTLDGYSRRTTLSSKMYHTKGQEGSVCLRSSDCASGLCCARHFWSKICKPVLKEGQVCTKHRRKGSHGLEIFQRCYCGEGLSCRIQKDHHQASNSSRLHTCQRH
# Chain of Fibroblast growth factor 10 (Homo sapiens) (O15520 whole entry, looked up): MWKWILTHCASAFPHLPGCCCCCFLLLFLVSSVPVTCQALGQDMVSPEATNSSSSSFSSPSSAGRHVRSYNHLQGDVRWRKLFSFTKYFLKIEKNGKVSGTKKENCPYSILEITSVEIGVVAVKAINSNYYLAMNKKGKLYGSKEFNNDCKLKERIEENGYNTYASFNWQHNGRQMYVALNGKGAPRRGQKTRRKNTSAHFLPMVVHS
# Chain of Epidermal growth factor receptor (Homo sapiens) (P00533 whole entry, looked up): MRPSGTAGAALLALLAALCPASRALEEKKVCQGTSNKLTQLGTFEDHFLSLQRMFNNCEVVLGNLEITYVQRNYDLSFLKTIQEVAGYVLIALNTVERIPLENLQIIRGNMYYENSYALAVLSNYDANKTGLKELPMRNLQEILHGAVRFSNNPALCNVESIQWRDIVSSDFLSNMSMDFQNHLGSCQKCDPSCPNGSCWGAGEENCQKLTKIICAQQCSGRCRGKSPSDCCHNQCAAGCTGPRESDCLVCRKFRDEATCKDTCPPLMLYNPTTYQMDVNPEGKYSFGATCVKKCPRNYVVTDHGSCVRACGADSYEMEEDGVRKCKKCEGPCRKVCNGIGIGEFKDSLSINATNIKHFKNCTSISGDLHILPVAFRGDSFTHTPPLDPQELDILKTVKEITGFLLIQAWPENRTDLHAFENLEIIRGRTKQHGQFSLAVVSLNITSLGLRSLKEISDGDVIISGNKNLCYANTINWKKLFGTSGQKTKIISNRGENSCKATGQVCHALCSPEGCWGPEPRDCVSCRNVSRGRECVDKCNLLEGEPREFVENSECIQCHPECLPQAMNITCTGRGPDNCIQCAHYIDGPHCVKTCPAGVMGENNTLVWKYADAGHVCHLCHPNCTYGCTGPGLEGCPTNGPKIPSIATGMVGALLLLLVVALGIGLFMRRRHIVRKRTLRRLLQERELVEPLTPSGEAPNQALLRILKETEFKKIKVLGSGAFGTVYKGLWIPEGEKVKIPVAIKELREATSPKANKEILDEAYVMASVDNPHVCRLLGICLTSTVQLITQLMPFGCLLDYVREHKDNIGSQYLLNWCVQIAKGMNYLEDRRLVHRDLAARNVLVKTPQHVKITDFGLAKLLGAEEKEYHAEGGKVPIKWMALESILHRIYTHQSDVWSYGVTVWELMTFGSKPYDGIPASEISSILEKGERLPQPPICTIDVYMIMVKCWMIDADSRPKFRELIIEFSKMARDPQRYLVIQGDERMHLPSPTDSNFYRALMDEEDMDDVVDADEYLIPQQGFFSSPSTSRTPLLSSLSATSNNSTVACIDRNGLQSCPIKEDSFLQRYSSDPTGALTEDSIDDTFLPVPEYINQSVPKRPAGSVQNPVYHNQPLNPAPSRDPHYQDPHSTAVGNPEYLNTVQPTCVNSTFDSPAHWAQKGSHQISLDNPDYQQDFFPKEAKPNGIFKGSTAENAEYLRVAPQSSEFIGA
# Chain of Torsin-1A-interacting protein 1 (Homo sapiens) (Q5JTV8 whole entry, looked up): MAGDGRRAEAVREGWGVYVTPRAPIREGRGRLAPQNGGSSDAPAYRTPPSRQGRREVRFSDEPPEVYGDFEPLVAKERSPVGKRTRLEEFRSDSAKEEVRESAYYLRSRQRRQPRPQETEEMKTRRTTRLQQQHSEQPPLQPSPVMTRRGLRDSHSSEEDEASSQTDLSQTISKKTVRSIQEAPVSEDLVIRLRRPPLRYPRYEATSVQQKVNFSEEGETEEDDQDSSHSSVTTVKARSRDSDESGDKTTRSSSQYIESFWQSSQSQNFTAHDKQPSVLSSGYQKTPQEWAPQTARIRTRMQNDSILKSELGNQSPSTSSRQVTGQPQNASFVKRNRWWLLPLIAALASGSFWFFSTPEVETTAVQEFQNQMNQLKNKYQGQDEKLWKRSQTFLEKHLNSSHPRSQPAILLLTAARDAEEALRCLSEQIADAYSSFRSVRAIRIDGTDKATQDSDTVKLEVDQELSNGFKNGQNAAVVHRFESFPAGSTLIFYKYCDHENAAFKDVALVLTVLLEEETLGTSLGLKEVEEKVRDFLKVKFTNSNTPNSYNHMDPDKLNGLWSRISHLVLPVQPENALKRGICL
SMILES,composite z-score [1],composite z-score [2],composite z-score [3],z-score [4],composite z-score [5],composite z-score [6],composite z-score [7],composite z-score [8],composite z-score [9],composite z-score [10],composite z-score [11],z-score [12],composite z-score [13],composite z-score [14],composite z-score [15],composite z-score [16],composite z-score [17],composite z-score [18],composite z-score [19],composite z-score [20]
C=CCN(C(=O)C1N(CCOCCO)C(=O)C2C(C(=O)O)C3C=CC21O3)c1ccc(OC)cc1 (stereo not given),-0.703 and 0.492,0.0448 and 0.214,0.787 and 1.07,0.503 (inactive) and 0.116 (inactive),-1.53 and -1.43,-0.805 and -0.855,-1.33 and -3.15,-2.58 and -2.06,-1.83 and -2.76,-3.52 and -4.08,-0.754 and -1.72,0.51 and -0.102,-2.03 and -2.77,-0.315 and -1.35,0.538 and -0.237,-0.2 and -0.214,-0.221 and -0.195,0.406 and 0.669,1.38 and -0.149,-1.18 and -2.65
CO[C@H]1COC(=O)CC=C[C@@H](C)COC(=O)[C@@H](OCc2ccccc2)C=C[C@@H]1C,0.661,-0.533,-1.54,0.19 (inactive),0.241,1.1,0.831,1.32,0.644,1.57,-0.418,-0.0629,1.32,-0.779,-2.05,-0.34,0.149,-0.378,0.417,0.205
CC(CO)N1C(=O)[C@@H]2C3C(=O)OCCC=C[C@H]3OC23C=CCN(c2ccc4ccccc4c2)C(=O)[C@@H]13 (stereo not given in full),0.971 and 0.0013,0.0565 and -0.627,0.691 and -0.64,0.132 (inactive) and 0.555 (inactive),-0.773 and -0.238,-0.236 and -0.0124,-1.06 and -0.897,-0.352 and 0.329,-1.6 and -0.929,0.665 and 0.142,1.24 and -0.698,-0.466 and -0.213,-1.21 and 0.0157,-0.482 and -1.21,0.0293 and -1.1,-0.203 and -0.183,0.0141 and -0.824,0.304 and -0.61,2.61 and 1.05,-0.69 and -0.343
COC(=O)C1=C2N(Cc3ccccc3)C(C)=C(C(=O)OC)[C@@H](c3ccccc3)N2C(=O)[C@](O)(C(=O)OC)C1,0.271 and 0.0802,-0.17 and -0.241,-0.684 and -0.512,-0.229 (inactive) and 0.213 (inactive),0.622 and 0.395,0.943 and 0.479,0.273 and 0.585,0.963 and 0.359,0.916 and 0.574,-0.146 and 0.22,-0.101 and 0.137,0.591 and 0.406,0.198 and 0.531,0.225 and -0.29,-0.803 and -0.391,-0.169 and -0.237,-0.214 and -0.0914,-0.18 and 0.162,-0.203 and 1.01,0.661 and 0.171
C=CCN(CCCCC)C(=O)C1N(CCOCCO)C(=O)C2C(C(=O)O)C3C=CC21O3 (stereo not given),0.128 and 1.72,-0.344 and -0.208,0.77 and 0.925,0.8 (inactive) and 1.24 (inactive),-1.48 and -1.61,-1.97 and -0.615,-1.74 and -1.79,-1.54 and -1.58,-2.58 and -3.23,-1.97 and -1.95,-1.53 and -0.495,-0.586 and 0.715,-2.78 and -1.83,-0.368 and -0.355,1.01 and 1.07,-0.276 and -0.328,0.0048 and -0.124,-0.149 and -0.201,-1.04 and 1.94,-1.16 and -3.11
C=CCN(CCCC)C(=O)C1N(C(C)(C)CO)C(=O)C2C(C(=O)O)C3C=CC21O3 (stereo not given),0.645 and 0.0697,-0.188 and -0.123,0.717 and 0.644,0.395 (inactive) and 0.383 (inactive),-1.84 and -0.834,-2.07 and -1.67,-1.97 and -1.42,-2 and -2.8,-2.4 and -1.9,-3.85 and -3,-1.32 and -1.36,-0.299 and 0.145,-3.24 and -2.31,-0.742 and -0.335,1.1 and 0.491,-0.297 and -0.169,-0.0626 and -0.23,-0.0094 and 0.125,-1.24 and -2.03,-1.41 and -0.821
C=CCN(CCCCC)C(=O)C(c1cccs1)N(CCOCCO)C(=O)/C=C\C(=O)O (stereo not given),0.0427 and 0.42,-0.588 and -0.228,0.658 and 0.6,-0.841 (inactive) and -1.36 (inactive),-1.6 and -0.98,-0.918 and -0.491,-1.05 and -0.766,-0.411 and -0.744,-1.04 and -1.54,-1.79 and -0.36,-1.74 and -0.0507,-0.572 and 0.96,-0.828 and -1.56,-1.04 and -0.776,-0.408 and 0.326,-0.135 and -0.199,-0.223 and -0.283,-0.308 and 0.0644,-0.922 and -0.405,-0.676 and 1.14
COC(=O)C1=C(C)N(Cc2ccccc2)[C@]23O[C@](C(=O)OC)(C(=O)N2[C@@H]1c1ccccc1)[C@H]1CCCC(=O)[C@H]13,0.355 and 0.285,0.0172 and -0.338,-0.298 and -0.45,-0.0479 (inactive) and -1.41 (inactive),0.526 and 0.72,0.201 and 0.287,0.218 and 0.506,0.336 and 0.515,0.421 and 0.508,0.518 and 0.15,-0.525 and 0.155,-3.35 and -1.15,0.877 and 0.588,-0.127 and -0.222,0.0491 and -0.499,-0.0792 and -0.0462,-0.0146 and -0.0553,-0.275 and -0.367,0.206 and 0.139,0.787 and 0.0026
C=CCN(CCCCC)C(=O)C1N(c2c(Cl)cccc2CO)C(=O)C2C(C(=O)O)C3C=CC21O3 (stereo not given),-0.116 and 0.397,0.784 and 0.13,0.479 and 1.12,-0.282 (inactive) and -0.455 (inactive),-1.35 and -1.3,-0.607 and -1.18,-3.02 and -1.91,-2.09 and -2.23,-2.91 and -2.56,-1.96 and -1.99,-0.495 and -1.04,-1.62 and -0.992,-1.3 and -3.32,-0.522 and -1.03,0.639 and 0.545,-0.292 and -0.23,-0.214 and -0.262,0.0029 and 0.0473,0.443 and -0.697,-1.91 and -1.04
CCCC[C@@H]1CN2[C@H](c3ccc(Br)cc3)[C@@H](C)CC[C@H]2C(=O)O1,0.186 and 0.254,-0.385 and -0.192,-0.492 and -0.707,-0.475 (inactive) and 0.405 (inactive),0.124 and 0.115,0.0093 and -0.0119,0.283 and 0.308,-0.427 and -0.351,0.407 and -0.117,0.574 and 0.485,-0.519 and 0.166,-0.403 and -0.983,0.189 and 0.327,-0.254 and -0.255,-0.329 and -0.334,-0.232 and -0.104,-0.273 and -0.138,0.153 and 0.0051,0.0737 and 0.259,0.412 and 0.575
CC(C)=NOCc1ccc(-c2cn([C@@H]3COC[C@H]3O)nn2)cc1,-0.257,-0.123,-0.764,1.04 (inactive),0.506,0.114,0.309,0.273,0.455,0.147,-0.0942,0.28,0.679,0.676,-0.358,-0.143,-0.17,-0.248,0.507,-0.175

# Reference: PubChem BioAssay
